The results in this text go back to PubChem BioAssay AID1233 (SRMLSC, 2008).

Results with a measured potency or affinity are listed apart. Unmarked numbers belong to inactive results.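 Rule for the calls: active = a dose-response curve fit returns a half-maximal inhibitory concentration, extrapolated values included; inactive = the fit returns no such concentration.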

This assay deals with HMG-CoA reductase [Enterococcus faecalis] (UniProt Q9FD70). Briefly: class II HMG-CoA reductase inhibition potency – biochemical, Enterococcus faecalis, confirmation (AID 1233).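 Note: 0% = full reaction carrier wells and 100% = background wells lacking mevalonate.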 Particulars: purified E. faecalis HMGR, NADPH absorbance 340 nm kinetics; series mostly up to 100 µM; inhibition: at the top concentration.
For orientation: inhibition means the relative decrease from the control value, in per cent. Regarding `O=C(COC(=O)c1cc([N+](=O)[O-])ccc1NCCO)c1ccc(Cl)cc1`, the “inhibition” value is -0.58%. Take `O=C(COC(=O)c1ccncc1)Nc1ccccc1`: the “inhibition” value is -4.19%. For the compound `Fc1ccc(-c2csc3[n+]2CCS3)cc1`, the “inhibition” value was -7.64%.

In the case of `CCOC(=O)C(NC(C)=O)(Nc1ccc(S(=O)(=O)Nc2cc(C)nc(C)n2)cc1)C(F)(F)F` (stereo not given), the “inhibition” value is 0.13%. Regarding `O=C(NN1S(=O)(=O)c2ccccc2S1(=O)=O)c1ccc(Br)cc1`, the “inhibition” value was -12.5%. As for `CCCCc1c(O)nc(SCC(=O)c2ccccc2)[nH]c1=O`, the “inhibition” value is -0.69%. As to `O=C1c2ccccc2NC(c2ccc(Cl)cc2Cl)N1O` (stereo not given), the “inhibition” value is -1.95%. The figure for `O=C(O)C1CCCNC1` (stereo not given) is -0.21%.

In the case of `Cc1nnc(SCc2ccccc2Cl)n1CC1CCCO1` (stereo not given), the “inhibition” value is -1.03%.

As for `O=C(CN1CCC2(CC1)OCCO2)c1ccc2cc[nH]c2c1`, the “inhibition” value is 1.36%. For `Cn1c(CN2CCCC2)c(C#N)c2ccccc21`, the “inhibition” value is -8.53%.

For `CCN(CC)c1ccc(/C=N/NS(=O)(=O)c2cccc([N+](=O)[O-])c2)cc1`, the “inhibition” value is 0.13%. For the compound `N#Cc1c(/N=C/c2ccco2)sc2c1CCCCC2`, the “inhibition” value was -3.07%. The same measure for `O=C(Nc1ccc(S(=O)(=O)Nc2ccccc2)cc1)C1COc2ccccc2O1` (stereo not given): -3.81%. `Cc1c(Br)c([N+](=O)[O-])nn1C(C)C(=O)Nc1ccc2c(c1)OCO2` (stereo not given): the “inhibition” value was -2.77%.

For `Cn1nc([N+](=O)[O-])nc1Sc1nnnn1-c1ccc(C(=O)O)cc1`, the “inhibition” value was -3.35%. As to `O=C(NCc1ccc2[nH]c3c(c2c1)CCCC3)c1ccc(S(=O)(=O)N2CCCC2)cc1`, the “inhibition” value is 0.84%. On to `Cc1ccc(Cl)cc1N=C(N)N=C(N)N`, for which the “inhibition” value is -1.8%. Turning to `CCOC(=O)c1sc(NC(=O)CSc2nccc(C)n2)nc1C`, the “inhibition” value is -13.7%. With `CCOC(=O)NC(=O)CN1C(=O)NC(C)(c2ccccc2)C1=O` (stereo not given), the “inhibition” value is -1.73%.
